CHOP inh: inhibitors of CHOP induction in ER stress response; CHO-K1 CHOP-promoter luciferase, tunicamycin-induced, 15-18 h; inhibition, % at 10 µM; actives 3.8% (n = 220,000); AID 2732;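 active = compounds that reduced the stress-induced luciferase reporter signal by more than about 70% of percent inhibition, limit read from the data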;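 note: 0% = tunicamycin plus vehicle and 100% = wells without tunicamycin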
S1P4 ag: human S1P4 receptor agonism; O95977; S1P4-expressing cell line, agonist reporter assay; activation, % at 4.98 µM; actives 0.35% (n = 220,000); AID 1509; in the data active = activation above about 11%;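 note: 0% = DMSO vehicle and 100% = reference agonist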
Target sequence (O95977 whole entry, looked up): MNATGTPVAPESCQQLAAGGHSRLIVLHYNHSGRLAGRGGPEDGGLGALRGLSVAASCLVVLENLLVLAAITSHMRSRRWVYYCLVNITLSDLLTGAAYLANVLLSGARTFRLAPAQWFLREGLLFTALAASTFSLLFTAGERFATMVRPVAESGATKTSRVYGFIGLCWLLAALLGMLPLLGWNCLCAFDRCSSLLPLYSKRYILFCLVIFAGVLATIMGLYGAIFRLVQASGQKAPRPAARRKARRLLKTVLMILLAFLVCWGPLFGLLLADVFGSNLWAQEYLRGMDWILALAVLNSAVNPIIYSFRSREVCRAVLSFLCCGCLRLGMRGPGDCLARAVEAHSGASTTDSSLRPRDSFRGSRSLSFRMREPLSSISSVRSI
S1P4 antag: antagonists of human S1P4 receptor; O95977; S1P4-expressing cells, antagonist mode, reporter read-out; inhibition, % at 4.98 µM; actives 0.26% (n = 220,000); AID 1510; in the data active = inhibition above about 29%;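 note: 0% = wells stimulated with agonist and 100% = vehicle wells without agonist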
Hsp70 activator: Hsp70 transcriptional activation, primary screen; HeLa Hsp70 promoter luciferase reporter, luminescence; scaled: vehicle 0, proteasome-inhibitor control 100%; actives 0.04% (n = 200,000); activation, % at 10 µM;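 active = activation above the mean across all tested compounds plus 3 SD, cutoff set per campaign, cut at about 5.5% in these data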;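 note: 100% = MG132 at 30 µM as the positive control and 0% = DMSO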
S1P4 antag conf: confirmation of human S1P4 receptor antagonists. shares compounds with S1P4 antag. S1P4-expressing cell line, antagonist mode, reporter read-out. inhibition, % at 4.98 µM. actives 71% (n = 520); in the data active = inhibition above about 30%
S1P1 antag: human S1P1 antagonism as S1P4 antagonist counter-screen. shares compounds with S1P4 antag. cell-based S1P1 antagonist counterscreen, inhibition. inhibition, % at 4.98 µM. actives 37% (n = 520). AID 1564; in the data active = inhibition above about 40%;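 note: receptor stimulated with S1P near its EC80; 0% = agonist stimulated wells and 100% = vehicle only wells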
An asterisk follows results filed as active. The list is not random: actives were taken first. Their share in the collection is about 4.2%.

Results for Cc1cc(C)cc(NC(=O)c2ccc([N+](=O)[O-])o2)c1 ?
CHOP inh: -29.4; S1P4 ag: -2.5; S1P4 antag: 62.7*; Hsp70 activator: 1.3; S1P4 antag conf: 88.6*; S1P1 antag: 3.6

Results for Cc1csc2c(=O)sc(NC(=O)c3ccco3)nc12 ?
CHOP inh: -16.3; S1P4 ag: 1.3; S1P4 antag: -40.1

How did CC(=C/c1ccc(C(C)C)cc1)/C=N/NC(=O)Cn1nc(C)cc1C do in these assays?
CHOP inh: 66.2; S1P4 ag: 0.0; S1P4 antag: -18.5; Hsp70 activator: -0.3

Results for COc1ccc(N2CCN(C(=O)C3CC(O)CN3S(=O)(=O)c3ccc([N+](=O)[O-])cc3)CC2)cc1 (stereo unspecified) ?
CHOP inh: 19.5; S1P4 ag: -0.5; S1P4 antag: -9.4; Hsp70 activator: -0.4

What do the screens show for `CC[n+]1c(/C=C/N(C)c2ccccc2)oc2ccc(Cl)cc21`?
CHOP inh: 6.6; S1P4 ag: -0.9; S1P4 antag: -2.3; Hsp70 activator: -0.3

Results for COCCN(C(=O)c1ccc2ccccc2c1)c1c(N)n(Cc2ccccc2)c(=O)[nH]c1=O ?
CHOP inh: -16.8; S1P4 ag: 0.2; S1P4 antag: -1.2; Hsp70 activator: -0.3

Results for O=C(Nc1ccc(Cl)cc1)c1cccnc1N1CCCCC1 ?
CHOP inh: 56.4; S1P4 ag: 1.0; S1P4 antag: 95.0*; Hsp70 activator: 0.0; S1P4 antag conf: 2.1; S1P1 antag: 10.7

How did CCN(CC)c1ccc2cc(NC(=O)CCC(=O)O)c(=O)oc2c1 do in these assays?
CHOP inh: 88.1*; S1P4 ag: 1.5; S1P4 antag: 32.3*; Hsp70 activator: -0.3; S1P4 antag conf: 59.5*; S1P1 antag: 45.3*

What do the screens show for `COc1cc(S(=O)(=O)Nc2ccc(C)cc2)ccc1N=Cc1c(C)[nH]n(-c2ccc(C)cc2)c1=O`?
CHOP inh: 57.1; S1P4 ag: 1.4; S1P4 antag: -27.2; Hsp70 activator: -0.4

What do the screens show for `C/C(CC(C)(C)C1CCCCC1)=N\NC(N)=S`?
CHOP inh: -3.3; S1P4 ag: -0.8; S1P4 antag: 47.7*; Hsp70 activator: -0.4; S1P4 antag conf: 66.7*; S1P1 antag: -11.1

How did CC(C)c1ccc(C2NC(=O)NC3=C2CCc2ccccc23)cc1 (stereo unspecified) do in these assays?
CHOP inh: 35.4; S1P4 ag: 2.6; S1P4 antag: -11.1; Hsp70 activator: 0.0

What do the screens show for `N#Cc1cc(-c2ccccc2)nnc1Sc1ccc(F)cc1`?
CHOP inh: 30.0; S1P4 ag: -3.1; S1P4 antag: 2.6; Hsp70 activator: -0.4

What do the screens show for `COc1ccc(NC(=O)Cc2ccccc2)cn1`?
CHOP inh: 22.4; S1P4 ag: -0.1; S1P4 antag: 6.0; Hsp70 activator: -0.1

How did COc1ccc(C(=O)Nc2cccc(-c3nc4ncccc4o3)c2C)cc1 do in these assays?
CHOP inh: 1.5; S1P4 ag: -2.4; S1P4 antag: 33.0*; Hsp70 activator: -0.2; S1P4 antag conf: 0.9; S1P1 antag: -8.5

What do the screens show for `CC1=C(C(=O)Nc2ccc([N+](=O)[O-])cc2)C(c2cccc(C(F)(F)F)c2)NC(=S)N1c1ccccc1` (stereo unspecified)?
CHOP inh: 66.6; S1P4 ag: -0.9; S1P4 antag: 31.4*; Hsp70 activator: -0.2; S1P4 antag conf: 32.8*; S1P1 antag: 15.2

What do the screens show for `Cc1c(C(=O)NCc2ccc3c(c2)OCO3)sc2nc(-c3ccc(F)cc3)cn12`?
CHOP inh: 0.4; S1P4 ag: -0.1; S1P4 antag: -18.2; Hsp70 activator: -0.3

Results for Cc1nccn1CCCN1C(=O)OC2(CCCCC2)C1(C)O (stereo unspecified) ?
CHOP inh: 30.5; S1P4 ag: -2.9; S1P4 antag: 31.9*; Hsp70 activator: -0.4; S1P4 antag conf: 1.9; S1P1 antag: -0.3

What do the screens show for `CCOc1ccc(NC(=O)Nc2cc(OCC(F)(F)F)cc(OCC(F)(F)F)c2)cc1`?
CHOP inh: 73.3*; S1P4 ag: -2.4; S1P4 antag: 90.3*; Hsp70 activator: -0.5; S1P4 antag conf: 112.8*; S1P1 antag: -25.6

How did O=C(COC(=O)c1ccccc1)Nc1cccc(S(=O)(=O)NC2=NCCCCC2)c1 do in these assays?
CHOP inh: -0.8; S1P4 ag: 1.3; S1P4 antag: 16.2; Hsp70 activator: -0.4

Results for OC(COCc1ccc(Cl)cc1)CN1CCc2ccccc2C1 (stereo unspecified) ?
CHOP inh: -0.9; S1P4 ag: 1.2; S1P4 antag: -24.9; Hsp70 activator: -0.5

How did O=S1(=O)N=C(N(CCO)/N=C/C=C/c2ccccc2)c2ccccc21 do in these assays?
CHOP inh: 9.5; S1P4 ag: 0.2; S1P4 antag: -11.4; Hsp70 activator: -0.1

What do the screens show for `CCOC(=O)c1sc(NC(=O)CCCCCN2C(=O)c3cccc4cccc(c34)C2=O)nc1C`?
CHOP inh: 71.9*; S1P4 ag: 1.4; S1P4 antag: -20.6; Hsp70 activator: -0.1

How did COc1cc(CNCCO)cc(Cl)c1OCc1ccc(Cl)cc1Cl do in these assays?
CHOP inh: 95.2*; S1P4 ag: 4.3; S1P4 antag: 31.1*; Hsp70 activator: -0.3; S1P4 antag conf: 50.6*; S1P1 antag: 64.0*

What do the screens show for `N#C/C(=C\c1ccccn1)c1nc2ccccc2s1`?
CHOP inh: -139.7; S1P4 ag: -0.5; S1P4 antag: 74.2*; Hsp70 activator: -0.4; S1P4 antag conf: 35.6*; S1P1 antag: 43.0*

What do the screens show for `Cc1cc(=O)n2nc(-c3ccccc3)sc2n1`?
CHOP inh: -14.3; S1P4 ag: -2.7; S1P4 antag: -10.8; Hsp70 activator: -0.1

Results for Cc1nc(NCc2ccccc2)[nH]c(=O)c1CCC(C)C ?
CHOP inh: 75.5*; S1P4 ag: -0.2; S1P4 antag: -12.0; Hsp70 activator: -0.1

How did CCOC(=O)c1sc(-c2ccc(C(F)(F)F)cc2)nc1O do in these assays?
CHOP inh: -2.9; S1P4 ag: 0.7; S1P4 antag: 38.1*; S1P4 antag conf: 33.6*; S1P1 antag: 22.8

Results for C#CCOc1ccc(C2C3=C(COC3=O)Nc3cc4c(cc32)OCO4)cc1OC (stereo unspecified) ?
CHOP inh: -39.5; S1P4 ag: -0.4; S1P4 antag: 38.3*; Hsp70 activator: 0.1; S1P4 antag conf: 39.4*; S1P1 antag: 79.8*

Results for O=C(NCc1cccnc1)/C(=C/c1ccc(-c2cccc(Cl)c2)o1)S(=O)(=O)c1ccccc1 ?
CHOP inh: 94.2*; S1P4 ag: 0.3; S1P4 antag: 64.8*; Hsp70 activator: 0.3; S1P4 antag conf: 105.2*; S1P1 antag: 71.8*

Results for O=C(O)Cc1ccc(NC(=O)c2cccc(NC(=O)c3ccco3)c2)cc1 ?
CHOP inh: 22.6; S1P4 ag: -1.2; S1P4 antag: -7.9; Hsp70 activator: -0.2

What do the screens show for `CSc1nnc(CCCCCNC(=O)OC(C)(C)C)o1`?
CHOP inh: -7.3; S1P4 ag: -0.9; S1P4 antag: -0.7

What do the screens show for `Cc1ccc(-c2nc(N)sc2-c2ccccc2)cc1C`?
CHOP inh: 86.7*; S1P4 ag: 1.5; S1P4 antag: -13.2; Hsp70 activator: 0.1

Screens from PubChem BioAssay.
